{"source": "ChEMBL document CHEMBL3988442", "about": "“University of Dundee, Small-Polar-MMV Screening Library” (2021)", "note": "Among all 48,000 compounds or so, about 13,000 (27%) showed an effect of 50% or more. Some of the results follow.", "data": [{"system": "Wolbachia pipientis", "experiment": "Anti-Wolbachia Cell-Based Screen", "format": "functional", "parameters": "scale not given: in the data most compounds retested in dose-response had high values", "conditions": "5 µM", "units": {"Percent Effect": "%"}, "values": [{"smiles": "Cc1cccc(OCCNC(=O)CN2CCCC2Cn2cccn2)c1", "note": "(stereo unspecified)", "Percent Effect": -3.043}, {"smiles": "CCOc1ccc(CC(CNC(=O)c2ccoc2)C(N)=O)cc1", "note": "(stereo unspecified)", "Percent Effect": 0.9555}, {"smiles": "Cc1noc(C)c1CN1C[C@@H](C(=O)O)[C@H](c2ccccn2)C1", "Percent Effect": -12.63}, {"smiles": "c1cncc(NCCNC2CCSCC2)c1", "Percent Effect": -10.95}, {"smiles": "Cc1noc(C2CCCN(C(=O)c3cccc(Cl)c3)C2)n1", "note": "(stereo unspecified)", "Percent Effect": -10.95}, {"smiles": "COCCN(Cc1ccc(F)cc1Cl)C(=O)c1ccncc1", "Percent Effect": -4.791}, {"smiles": "CN(Cc1nccn1C)c1nccc(N2CCCC(O)C2)n1", "note": "(stereo unspecified)", "Percent Effect": 5.071}, {"smiles": "CSCCC(=O)N1CCN(CC(C)O)CC1", "note": "(stereo unspecified)", "Percent Effect": -18.5}, {"smiles": "CCN(CCC(=O)NC1CC1)Cc1ccc(Cl)s1", "Percent Effect": -9.828}, {"smiles": "CCn1nnc2c1C(COCC(=O)N(C)C)CN(Cc1ccco1)C2.O=C(O)C(F)(F)F", "note": "(stereo unspecified)", "Percent Effect": 115}, {"smiles": "O=C(NCc1ccnc(O)c1)NCC1CCCC1", "Percent Effect": -3.505}, {"smiles": "CC(C)(C)OC(=O)N1CCC[C@H](NCC2=CCCOC2)C1", "Percent Effect": -0.302}, {"smiles": "Cc1cc(C(=O)N2CCCC(C)C2)ccc1NCc1nc(C2CC2)no1", "note": "(stereo unspecified)", "Percent Effect": 111.9}, {"smiles": "Cc1cccn2cc(CN3CCCC(c4noc(C5CC5)n4)C3)nc12", "note": "(stereo unspecified)", "Percent Effect": -10.66}, {"smiles": "O=C(O)[C@@H]1CN(C(=O)c2ccc3[nH]nnc3c2)C[C@H]1c1cccc(F)c1", "Percent Effect": 0.7419}, {"smiles": "COc1ccc(CN2CCC[C@H]2c2nc(-c3cncnc3N)no2)cc1", "Percent Effect": -2.568}, {"smiles": "Cc1csc(N2CCN(C(=O)c3cc(Cl)c[nH]3)CC2)n1", "Percent Effect": -16.71}, {"smiles": "CCc1ncnc2c1CCN(CCOC)CC2.O=C(O)C(F)(F)F", "Percent Effect": 104.9}, {"smiles": "Cc1cc(-c2cncnc2)nc(C2CCCN2S(C)(=O)=O)n1", "note": "(stereo unspecified)", "Percent Effect": 120.6}, {"smiles": "CCN(CC)C(=O)CN(C)C(=O)c1cccn1CCc1ccccc1", "Percent Effect": 1.592}, {"smiles": "CC1CN(C(=O)c2cscn2)c2ccccc2S1", "note": "(stereo unspecified)", "Percent Effect": -14.12}, {"smiles": "Cc1nn(CC(C)C)c(N(C)C)c1CNCc1cccc2c1OCO2", "Percent Effect": 0.06204}, {"smiles": "CCOC(=O)C1(Cc2cccc(OC)c2)CCN(Cc2ncc[nH]2)CC1", "Percent Effect": -0.1816}, {"smiles": "CNC(=O)CCCNCc1c(C(C)C)nn(C)c1N(C)C", "Percent Effect": -0.6366}, {"smiles": "Cc1cc(C)cc(-c2ccc(CC3(C(=O)O)CCOCC3)cc2)c1", "Percent Effect": 0.9737}, {"smiles": "COCCN(C)c1cnn(C)c(=O)c1Br", "Percent Effect": 101.6}, {"smiles": "Cc1nc(CN2CCc3nc(NC(C)C)nc(C)c3C2)cs1", "Percent Effect": 12.48}, {"smiles": "CN(Cc1cc(-c2cccnc2)no1)C(=O)C1CCCN1S(C)(=O)=O", "note": "(stereo unspecified)", "Percent Effect": -3.149}, {"smiles": "Cc1ccc2[nH]c(CN(C)c3cc(CN)nc(C)n3)nc2c1", "Percent Effect": -0.384}, {"smiles": "CC(C)(C)CNC1(Cc2cc(C(C)(C)O)on2)COC1", "Percent Effect": -22.48}, {"smiles": "CCC(O)CN(c1ccccc1)S(=O)(=O)c1cnc(C)s1", "note": "(stereo unspecified)", "Percent Effect": -3.963}, {"smiles": "CCS(=O)(=O)c1nccn1-c1cccc(F)c1", "Percent Effect": -14.2}, {"smiles": "CCN(C)C(=O)[C@H]1C[C@@](CC(C)C)(C(=O)OC)N(C)[C@H]1c1cccnc1", "Percent Effect": 5.067}, {"smiles": "Cc1nsc(N2CCN(CC(=O)NCc3cccnc3)CC2)n1", "Percent Effect": 1.2}, {"smiles": "Cc1nnc([C@H]2C[C@H]3OCC[C@H]3N(S(=O)(=O)C3CC3)C2)o1", "Percent Effect": 7.121}, {"smiles": "CN(C)CCn1ccc2cc(NC(=O)NCc3ccon3)ccc21", "Percent Effect": -4.037}, {"smiles": "C=Cn1ncc(CN2C[C@@H]3C[C@@H](O)CN3C[C@H]2Cc2ccccc2)c1C", "Percent Effect": 130.9}, {"smiles": "Cc1cncc(C(=O)N2CCc3ncc(Cn4cccn4)n3CC2)c1", "Percent Effect": 88.89}, {"smiles": "O=C(O)C(F)(F)F.O=C([C@H]1C[C@@H]2CCN(c3cccc(F)c3)C[C@H]2O1)N1CCCCO1", "Percent Effect": 96.52}, {"smiles": "O=C(CN1CCc2cncnc2C1)NC(C1CC1)C1CC1", "Percent Effect": 0.03163}, {"smiles": "O=C(NCCc1ccn(-c2ccc(F)cc2)n1)C1CCCO1", "note": "(stereo unspecified)", "Percent Effect": -8.284}, {"smiles": "CCC1CN(Cc2nnc(C3CC3)o2)CCN1CCOC", "note": "(stereo unspecified)", "Percent Effect": -15.54}, {"smiles": "CN(CCCNC(=O)c1ccc(C#N)cc1)CC(F)(F)F", "Percent Effect": -0.8138}, {"smiles": "Cc1nn(C)c(C)c1C1CCCN1CC(=O)Nc1ccncc1", "note": "(stereo unspecified)", "Percent Effect": 1.396}, {"smiles": "N#CC1COCCN1C(=O)c1ccc2[nH]ccc2c1", "note": "(stereo unspecified)", "Percent Effect": 142.7}, {"smiles": "CC(C)N(C)Cc1n[nH]c2c1CCN(C(=O)c1cc[nH]n1)C2", "Percent Effect": 93.85}, {"smiles": "CCOCc1nc(-c2ccc(F)cc2Cl)n(C2CCN(C)CC2)n1", "Percent Effect": 110.7}, {"smiles": "CC(C)N1CC(C(=O)NC(C)(C)CNC(=O)OC(C)(C)C)CC1=O", "note": "(stereo unspecified)", "Percent Effect": 16.31}, {"smiles": "CCn1cc(CN2CCC(c3nnc(CN(C)C)n3CC)CC2)cn1", "Percent Effect": -1.722}, {"smiles": "COc1ccc(C(=O)N2C[C@@H](O)[C@H](NCCc3ncccc3C)C2)cc1", "Percent Effect": 97.07}, {"smiles": "COCCNc1ccc(CNC(=O)Nc2cn[nH]c2)cc1", "Percent Effect": -8.085}]}]}
